According to PubChem BioAssay AID624417 (National Center for Advancing Translational Sciences (NCATS), 2012):
Hit rate of the full screen: of about 410,000 compounds, about 6,400 (1.6%) were called active. Not shown: some 20% with an inconclusive outcome. Calls follow the shape of the dose curve; as a rule, active = well fitted inhibition curve with a large enough effect; inconclusive = small, poorly fitted or top-dose-only effect; inactive = no such curve, though single readings can be large or run the other way. Shown is part of a subset that was picked to be rich in actives. Where a call stands in place of a potency, no number is given.

Biological target: Glucagon-like peptide 1 receptor (Homo sapiens) (UniProt P43220)
Sequence (P43220 whole entry, looked up): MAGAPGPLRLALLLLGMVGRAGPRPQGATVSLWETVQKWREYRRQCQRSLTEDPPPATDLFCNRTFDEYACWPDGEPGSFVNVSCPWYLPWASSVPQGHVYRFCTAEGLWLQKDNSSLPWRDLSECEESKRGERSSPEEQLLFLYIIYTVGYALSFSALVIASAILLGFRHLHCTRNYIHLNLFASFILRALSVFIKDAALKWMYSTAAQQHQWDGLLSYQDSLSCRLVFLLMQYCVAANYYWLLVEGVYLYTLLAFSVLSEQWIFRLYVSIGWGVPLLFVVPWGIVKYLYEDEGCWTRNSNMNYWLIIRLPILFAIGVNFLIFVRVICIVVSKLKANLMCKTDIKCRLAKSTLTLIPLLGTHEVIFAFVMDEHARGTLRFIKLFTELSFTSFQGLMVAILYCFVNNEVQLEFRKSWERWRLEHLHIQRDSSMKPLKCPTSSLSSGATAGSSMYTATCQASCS
Assay: qHTS of GLP-1 Receptor Inverse Agonists (Inhibition Mode); also: nearly all actives have a fitted effect of over 55% in size
Settings: HEK293 GLP-1R CRE-luciferase, luminescence, 24 h, GLP-1R form is constitutively active; series mostly up to 38.3 µM
Method in brief: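 HEK293 cells stably co-expressing constitutively active GLP-1R and a cAMP-responsive luciferase reporter were seeded in DMEM with 10% Nu serum, given compounds after 12 h, and incubated 24 h at 37 deg C. Luminescence was then read.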
Potency is read from the fitted curve at half-maximal effect.

Row | Structure (SMILES) | Potency
1 | CCOc1ccc(NC(=O)CSc2c3c(nc4ccccc24)CCCC3)cc1 | inactive
2 | CCCCN(Cc1ccccc1)C(=O)C1CCN(Cc2sccc2C)CC1 | 7.08 µM (active)
3 | Cc1ccccc1-c1nc(CS(=O)(=O)CC(=O)NC(C)c2ccccc2)c(C)o1 (stereo not given) | 4.47 µM (active)
4 | O=C(NCCC1CCCCN1S(=O)(=O)c1ccc(F)cc1)C(=O)NC1CC1 (stereo not given) | inactive
5 | Cc1ccc2sc(N(CCN(C)C)C(=O)/C=C/c3cccs3)nc2c1C | inactive
6 | Oc1c(Br)cccc1/C=N/Nc1c(F)c(F)c(F)c(F)c1F | inactive
7 | COc1ccc(-n2nnnc2-c2nc3ccccc3s2)cc1 | inactive
8 | COc1ccc(S(=O)(=O)N(C)C[C@H]2OCc3cnnn3CCCC(=O)N([C@H](C)CO)C[C@H]2C)cc1 | inactive
9 | COC(=O)c1ccc(NCC(=O)c2ccccc2)cc1 | inactive
10 | CCOc1ccc(C(=O)Nc2ccc3nc4c(c(Nc5ccccc5OC)c3c2)CCCC4)cc1 | inactive
11 | Cc1cccc(NC(=S)NCCc2ccc(Cl)cc2)c1C | 5.62 µM (active)
12 | C/C(=N/NC(=O)c1ccncc1)c1ccc2c(c1)OCO2 | inactive
13 | COC(=O)c1ccc2nc(-c3ccc(F)cc3)c(Cc3ccc(C)cc3)n2c1 | inactive
14 | CNC[C@H]1OCc2cnnn2CCCC(=O)N([C@H](C)CO)C[C@@H]1C | inactive
15 | O=C(C[C@H]1CC[C@H]2[C@@H](COC[C@H](O)CN2C(=O)c2ccccn2)O1)N1CCN(c2ccccc2)CC1 | inactive
16 | O=C(Nc1cc(Br)ccc1F)c1nc[nH]c1C(=O)NCc1ccccc1 | inactive
17 | CCN1C(=O)[C@H]2[C@@H](c3ccccc3)N[C@]3(CCCN(Cc4ccc(C)cc4)C3=O)[C@H]2C1=O | inactive
18 | Cc1cccc(N2CCN(C(=O)c3ccc4c(c3)CCN4S(=O)(=O)c3ccccc3)CC2)c1C | 7.94 µM (active)
19 | C[C@@H]1CN([C@@H](C)CO)S(=O)(=O)c2ccc(-c3ccc(C(=O)N(C)C)cc3)cc2O[C@@H]1CN(C)Cc1ccccc1C(=O)O | inactive
20 | COc1ccc(CC(=O)Nc2nc(-c3ccc(F)c(F)c3)cs2)cc1OC | 3.98 µM (active)
21 | Nc1ncnc2c1ncn2[C@@H]1O[C@H](C(=O)N2CCCN(Cc3ccccc3F)CC2)[C@@H](O)[C@H]1O | inactive
22 | O=C(COC(=O)CCc1c[nH]c2ccccc12)Nc1cccc(Cl)c1 | inactive
23 | CN(Cc1ccccc1)C(=O)CCC1CCN(C(=O)c2ccco2)CC1 | inactive
24 | Cc1[nH]c2ccccc2c1C(=O)c1cc([C@H](NC(=O)OC(C)(C)C)C(C)C)sc1N | 10 µM (active)
25 | N#C/C(=C(/O)Cc1cccc2ccccc12)c1nc2ccccc2s1 | inactive

Row | Structure (SMILES) | Potency
26 | Cc1nc(NC(=O)c2ccc3c(c2)OCCO3)ccc1Br | inactive
27 | COc1ccc2sc(-c3ccc(S(C)(=O)=O)cc3)c(-c3ccc(C(N)=O)cc3)c2c1 | inactive
28 | CCCS(=O)(=O)NC(=O)C1(C)CCN(C(=O)c2sccc2C)C1 (stereo not given) | inactive
29 | Cc1cc(C)c2sc(NC(=O)c3ccc(S(=O)(=O)N4CCCC4)cc3)nc2c1 | inactive
30 | COc1ccc(N(CC(=O)Nc2ccc(F)c(F)c2)S(=O)(=O)c2c(C)[nH]c(=O)[nH]c2=O)cc1 | inactive
31 | COC(=O)c1ccc(CN2C(=O)C(Cc3ccccc3)ON=C2c2ncccc2C)o1 (stereo not given) | inactive
32 | Cn1nccc1C(=O)N1CCCC(C(=O)c2ccc(Oc3ccccc3)cc2)C1 (stereo not given) | 3.55 µM (active)
33 | CCOc1ccc(NC(=O)c2nc(SCC)ncc2Cl)cc1 | inactive
34 | Cc1ccc(Nc2c3c(nc4ccccc24)CCC3)cc1 | 5.62 µM (active)
35 | c1ccc2c(CNn3cnnc3)cccc2c1 | inactive
36 | COc1ccc(Cl)cc1NC(=O)CN(C)C(=O)c1ccc2n[nH]nc2c1 | inactive
37 | COc1cccc(NC(=O)[C@H](Cc2c[nH]c3ccccc23)NC(=O)[C@@H]2Cc3ccccc3CN2)c1 | 3.98 µM (active)
38 | COc1ccc(-c2[nH][nH]c(=O)c2NC(=O)c2ccc([N+](=O)[O-])cc2)cc1 | inactive
39 | COc1ccccc1-c1sc2ccccc2c1-c1ccc(C(C)=O)cc1 | 10 µM (active)
40 | O=C(Cn1c(=O)nc(-c2ccccc2)c2cc(Cl)ccc21)NCc1ccc(Cl)cc1 | inactive
41 | OCCN1CCN(c2ncnc3c2ncn3[C@H]2CN(Cc3ccco3)C[C@@H](CO)O2)CC1 | inactive
42 | c1ccc(-c2nnc(N3CCOCC3)c3ccccc23)cc1 | inactive
43 | O=C(NC1(C(F)(F)F)NC(=O)N(C2CCCCC2)C1=O)c1ccco1 (stereo not given) | inactive
44 | COc1ccc(Cl)cc1NC(=O)CN(C)C(=O)c1cn(-c2ccccc2)nc1-c1cccs1 | inactive
45 | CC1(C(=O)NCc2ccc3c(c2)OCO3)CCN1C(=O)Cc1cccs1 (stereo not given) | inactive
46 | CC(C)(C)c1nc2ccccc2c(=O)n1N1C(=O)c2ccccc2C1=O | 10 µM (active)
47 | CCc1oc(-c2ccc(OC)cc2)c(C(=O)OCCCCCO)c1C(C)OCCO (stereo not given) | inactive
48 | COc1cccc(-c2cc3nc(NCc4ccccc4OC)n(C)c(=O)c3s2)c1 | inactive
49 | CCOC(=O)C1CCCN(C(=O)c2cc(-c3cccs3)oc2C)CC1 (stereo not given) | inactive
50 | CC1=C(C(=O)N(C)C)CC(CC(=O)NCCN2CCOCC2)C(=O)N1Cc1ccccc1 (stereo not given) | inactive

Row | Structure (SMILES) | Potency
51 | CCOc1ccccc1NC(=O)CCS(=O)(=O)c1cccc2nsnc12 | inactive
52 | O=C1OCCOC2CCCc3oc(-c4ccccc4)c1c32 (stereo not given) | inactive
53 | Cc1nc(Nc2ccccc2F)c2nnn(Cc3ccccc3Cl)c2n1 | inactive
54 | CC(=O)Nc1ccc(NC(=O)c2cc3sccc3n2Cc2ccc(F)cc2)cc1 | inactive
55 | Oc1ccc(-c2nnc(Nc3ccccc3)c3ccccc23)cc1 | inactive
56 | O=C(NCc1nnnn1-c1ccc(Cl)cc1)c1ccc2c(c1)OCO2 | inactive
57 | COc1ccc(CNC(=O)c2ccc(-c3cccnc3)c3ccoc23)cc1OC | inactive
58 | O=C(O)C1CCCN1c1nc(Cl)ccc1[N+](=O)[O-] (stereo not given) | inactive
59 | c1cc(-c2ccc3[nH]ccc3c2)n2ccnc2c1 | inactive
60 | Cc1ccc(Cn2cc(CN3CC(N4CCN(C)CC4)CS3(=O)=O)nn2)cc1 (stereo not given) | inactive
61 | COc1cc(Cl)c(C)cc1NC(=O)CSc1nnc(-c2ccco2)n1CC(C)C | inactive
62 | Cc1ccc(C(O)c2ncc(-c3ccccc3F)[nH]2)cc1F (stereo not given) | inactive
63 | Cc1cc(Cl)ccc1OCCCC(=O)Nc1cccc(-n2cnnn2)c1 | 10 µM (active)
64 | CC1=C(C(=O)Nc2cccc(C(=O)NCC(C)c3ccccc3)c2)SCCO1 (stereo not given) | inactive
65 | O=C(/C=C/[C@H]1O[C@@H](n2ccc(=O)[nH]c2=O)[C@H](O)[C@@H]1O)NCc1ccccn1 | inactive
66 | COCC(=O)N1CCCC(C(=O)c2ccc(C(F)(F)F)cc2)C1 (stereo not given) | inactive
67 | O=C(Nc1ccccc1)c1ccccc1Br | inactive
68 | C=C(Br)Cn1c(CCCC)nc2ccccc21 | 2.82 µM (active)
69 | O=C(Nc1ccc(Cl)cc1)C1Cc2c(-c3ccc4c(c3)OCO4)ccnc2O1 (stereo not given) | 11.2 µM (active)
70 | CCN1C[C@@H]2[C@@H]3C(=O)N(Cc4ccccc4)C(=O)[C@@H]3[C@](C)(C1=O)N2C(=O)c1ccc(C(C)(C)C)cc1 | inactive
71 | COc1cccc(N2CCN(C(=O)CCCCCn3c(=O)[nH]c4ccccc4c3=O)CC2)c1 | inactive
72 | O=C(Nc1ccc(Cl)cc1)c1csc([C@@H]2O[C@H](CO)[C@H](O)[C@H](O)[C@H]2O)n1 | inactive
73 | CNc1cnc(-c2cc(OC)c(OC)c(OC)c2)cn1 | inactive
74 | Cc1c(NC(=O)CSc2nnc(-c3cccnc3)n2N)c(=O)n(-c2ccccc2)n1C | inactive
75 | Cc1cccc(NS(=O)(=O)c2ccc(-c3cnc(C4CC4)o3)cc2)c1 | 0.891 µM (active)

Row | Structure (SMILES) | Potency
76 | COc1ccc(CNS(=O)(=O)c2ccc(-c3cnc(C4CC4)o3)cc2)cc1 | inactive
77 | CC(C)c1cc(Cn2c3ccccc3c(=O)n2C(C)Cn2cc(C3CC3)nn2)on1 (stereo not given) | inactive
78 | CCCCN1C(=O)C(CC(=O)NCc2cccs2)CC(C(=O)N2CCCCCC2)=C1C (stereo not given) | inactive
79 | COc1ccc(C(=O)NCCCN2CCOCC2)cc1Br | inactive
80 | CC1Oc2ccccc2N(Cc2cccnc2)C1=O (stereo not given) | inactive
81 | CCOC(=O)[C@]12CCCC=C1N(CCC1=CCCCC1)C(=O)[C@H](CC(=O)N1CCOCC1)C2 | inactive
82 | CN(C)C(CNC(=O)c1cccc(S(=O)(=O)N2CCc3ccccc3C2)c1)c1ccccc1 (stereo not given) | inactive
83 | Cc1ccc(OCc2n[nH]c(=S)n2-c2ccccc2)cc1 | inactive
84 | CCCc1nc(NCc2ccc3c(c2)OCO3)c2nnn(Cc3ccccc3Cl)c2n1 | inactive
85 | COc1cccc(CN(C)C(=O)CC[C@H]2O[C@@H](n3cnc4c(NC(=O)c5ccccc5)ncnc43)[C@H](O)[C@@H]2O)c1 | inactive
86 | COc1cccc(/C=C2\SC(=S)N(CCCC(=O)N3CCOCC3)C2=O)c1 | inactive
87 | S=c1[nH]nc(-c2ccc(Cl)cc2)n1CC1CCCO1 (stereo not given) | inactive
88 | Nc1nc2ncccn2c1-c1ccccc1 | inactive
89 | Cc1ccc(Oc2nc(-c3ccccn3)nc3ccccc23)cc1 | 5.01 µM (active)
90 | Cc1cc(C(C)(C)C)oc1C(=O)N(CC(=O)NC1CCCC1)Cc1ccc(Cl)cc1 | 7.08 µM (active)
91 | Cc1nc(SCc2ccc(F)cc2)c([N+](=O)[O-])[nH]1 | inactive
92 | C[C@@H]1CN([C@@H](C)CO)C(=O)CCCn2nncc2CO[C@@H]1CN(C)S(=O)(=O)c1ccc(-c2ccccc2)cc1 | inactive
93 | C[C@H](NC(=O)[C@@H]1CCCN1C(=O)[C@@H]1CCCN1C(=O)c1ccccc1)c1ccccc1 | inactive
94 | CCCCNC(=O)OC1CC2CC1[C@H]1CCCCN1C2=O (stereo not given in full) | inactive
95 | CCCCCCCC(=O)NC(Nc1ccccc1OC)C(Cl)(Cl)Cl (stereo not given) | 6.31 µM (active)
96 | CCCNC(=O)C1(C)CCN1C(=O)C1(c2ccccc2)CC1 (stereo not given) | inactive
97 | Cc1ccc2nc(N(CCN(C)C)C(=O)C3=COCCO3)sc2c1 | inactive
98 | COc1cc(SC)ccc1C(=O)NCCOc1ccccc1Cl | inactive
99 | Cc1c(Cl)cccc1NC(=S)NCc1ccc2c(c1)OCO2 | inactive
100 | O=C(CN1CCN(Cc2ccccc2)CC1)Nc1ccc(F)c(F)c1 | inactive
